Data on 14 compounds can be found in PubChem BioAssay (EPA / NIEHS).

Experiment [1] can be described thus: ATG_GLI_CIS: Attagene CIS-FACTORIAL HepG2 Assay for human Zinc Finger Protein GLI1 (AID 2282945). The following applies: HepG2, Attagene cis-factorial reporter mRNA, GLI element; actives raise or lower the signal. Summed up:
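HepG2 cells transiently transfected with cis-promoter multiplexed reporter units report endogenous transcription factor activity. After 24 h chemical exposure, reporter mRNA was quantified by RT-PCR, 6-FAM labelling, HpaI digestion and capillary electrophoresis, with bidirectional fitting against DMSO.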

Experiment [2] deals with Bile acid receptor (Homo sapiens) (UniProt Q96RI1). The experiment can be described thus: ATG_IR1_CIS: Attagene CIS-FACTORIAL HepG2 Assay for human Nuclear Receptor Subfamily 1 Group H Member 4 (NR1H4), IR1 submotif (AID 2282946). The following applies: IR1 reporter transcription, actives raise or lower the signal. The gist of the method: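 Readout: reporter transcript levels by RT-PCR with fluorescent capillary electrophoresis, from HepG2 cells transiently transfected with multiplexed cis-regulated reporters and dosed 24 h. Gain- or loss-of-signal fitted versus DMSO negative control.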
Bile acid receptor (Homo sapiens), sequence (Q96RI1 whole entry, looked up): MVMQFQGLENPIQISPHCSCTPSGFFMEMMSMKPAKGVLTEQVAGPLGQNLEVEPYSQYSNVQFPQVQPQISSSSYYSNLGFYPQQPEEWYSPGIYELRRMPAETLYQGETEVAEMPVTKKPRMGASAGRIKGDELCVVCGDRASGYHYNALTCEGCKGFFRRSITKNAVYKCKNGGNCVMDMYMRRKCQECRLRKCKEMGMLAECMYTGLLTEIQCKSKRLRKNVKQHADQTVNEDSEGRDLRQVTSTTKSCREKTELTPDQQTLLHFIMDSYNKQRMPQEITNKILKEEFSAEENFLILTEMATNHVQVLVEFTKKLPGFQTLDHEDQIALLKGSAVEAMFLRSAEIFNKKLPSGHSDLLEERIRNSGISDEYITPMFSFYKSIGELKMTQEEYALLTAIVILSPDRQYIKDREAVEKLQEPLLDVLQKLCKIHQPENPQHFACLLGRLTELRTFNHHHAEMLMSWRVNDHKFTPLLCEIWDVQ

Experiment [3] is described as follows: ATG_GRE_CIS: Attagene CIS-FACTORIAL HepG2 Assay for human Glucocorticoid Response Elements (GRE) (AID 2282947). The following applies: HepG2 GRE cis-reporter, Attagene multiplex mRNA; actives raise or lower the signal. Summed up: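 HepG2, transient cis-reporter transfection, 24 h. Reporter mRNA: RT-PCR then CE, fluorescence. Fit both directions vs DMSO.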
Experiment [4] is described as follows: ATG_ISRE_CIS: Attagene CIS-FACTORIAL HepG2 Assay for human Interferon Regulatory Factor 1 (IRF1) binding to an Interferon-Stimulated Response Element (ISRE) (AID 2282948). The following applies: HepG2 ISRE cis-reporter (Attagene), mRNA transcription readout; actives raise or lower the signal. Summed up: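 Endogenous transcription factor activity read as reporter transcript abundance via RT-PCR and capillary electrophoresis. HepG2 cells transiently transfected, 24 h chemical exposure. Gain or loss fitted against DMSO baseline.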

The nature of experiment [5]: ATG_M_32_CIS: Attagene CIS-FACTORIAL HepG2 Assay for M32 Transcription Factor (Internal Marker) (AID 2282949).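 Further: background control marker of the multiplexed CIS panel rather than a real target.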 The following applies: HepG2 Attagene cis-factorial M32 reporter, mRNA; actives raise or lower the signal. Summed up:
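Transient MRTU transfection of HepG2; 24 h compound treatment; TriZol RNA, oligo(dT) RT, reporter PCR, 6-FAM primer extension, HpaI cut, CE. Gain/loss of signal vs DMSO.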

The target of experiment [6] is Hypoxia-inducible factor 1-alpha (Homo sapiens) (UniProt Q16665). As to the kind of experiment: ATG_HIF1a_CIS: Attagene CIS-FACTORIAL HepG2 Assay for human Hypoxia Inducible Factor 1 (HIF1A) (AID 2282951). The conditions noted are these: HepG2 Attagene cis-factorial HIF1a reporter transcription; actives raise or lower the signal. The gist of the method: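 Endogenous-TF cis reporter readout, human HepG2 cells, 24 h incubation; mRNA detected via RT-PCR and capillary electrophoresis fluorescence; DMSO-normalised bidirectional fitting.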
Hypoxia-inducible factor 1-alpha (Homo sapiens), sequence (Q16665 whole entry, looked up): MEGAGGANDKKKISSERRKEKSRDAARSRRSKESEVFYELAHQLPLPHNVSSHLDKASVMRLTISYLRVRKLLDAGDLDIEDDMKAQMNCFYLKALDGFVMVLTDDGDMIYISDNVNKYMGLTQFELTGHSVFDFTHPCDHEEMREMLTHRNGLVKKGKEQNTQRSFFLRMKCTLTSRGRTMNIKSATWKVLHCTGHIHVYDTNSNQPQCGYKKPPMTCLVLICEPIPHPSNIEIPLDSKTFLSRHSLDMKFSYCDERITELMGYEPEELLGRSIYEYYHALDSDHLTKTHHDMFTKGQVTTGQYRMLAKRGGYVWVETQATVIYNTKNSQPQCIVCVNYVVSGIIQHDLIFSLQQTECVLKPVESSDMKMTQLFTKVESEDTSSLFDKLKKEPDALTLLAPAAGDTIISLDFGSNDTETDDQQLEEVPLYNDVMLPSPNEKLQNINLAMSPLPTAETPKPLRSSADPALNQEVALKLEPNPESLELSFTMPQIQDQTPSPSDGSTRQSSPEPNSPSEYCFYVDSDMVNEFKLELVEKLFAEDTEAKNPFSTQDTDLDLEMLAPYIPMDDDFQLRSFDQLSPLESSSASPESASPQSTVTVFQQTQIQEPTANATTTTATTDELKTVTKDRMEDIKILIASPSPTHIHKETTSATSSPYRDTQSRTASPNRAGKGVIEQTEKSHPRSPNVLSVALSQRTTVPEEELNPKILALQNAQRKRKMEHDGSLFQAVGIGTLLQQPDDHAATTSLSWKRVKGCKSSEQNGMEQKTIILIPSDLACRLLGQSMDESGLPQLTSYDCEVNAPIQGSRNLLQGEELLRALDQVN

In experiment [7] the target is Hepatocyte nuclear factor 6 (Homo sapiens) (UniProt Q9UBC0). The experiment can be described thus: ATG_HNF6_CIS: Attagene CIS-FACTORIAL HepG2 Assay for human Hepatocyte Nuclear Factor 6 (HNF6) (AID 2282952). The conditions noted are these: HepG2 Attagene cis-factorial HNF6 reporter transcription; actives raise or lower the signal. The gist of the method: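 Activity values derive from bidirectional fitting against DMSO of reporter mRNA levels, measured by capillary electrophoresis of labelled RT-PCR products from HepG2 cells exposed 24 h.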
Hepatocyte nuclear factor 6 (Homo sapiens), sequence (Q9UBC0 whole entry, looked up): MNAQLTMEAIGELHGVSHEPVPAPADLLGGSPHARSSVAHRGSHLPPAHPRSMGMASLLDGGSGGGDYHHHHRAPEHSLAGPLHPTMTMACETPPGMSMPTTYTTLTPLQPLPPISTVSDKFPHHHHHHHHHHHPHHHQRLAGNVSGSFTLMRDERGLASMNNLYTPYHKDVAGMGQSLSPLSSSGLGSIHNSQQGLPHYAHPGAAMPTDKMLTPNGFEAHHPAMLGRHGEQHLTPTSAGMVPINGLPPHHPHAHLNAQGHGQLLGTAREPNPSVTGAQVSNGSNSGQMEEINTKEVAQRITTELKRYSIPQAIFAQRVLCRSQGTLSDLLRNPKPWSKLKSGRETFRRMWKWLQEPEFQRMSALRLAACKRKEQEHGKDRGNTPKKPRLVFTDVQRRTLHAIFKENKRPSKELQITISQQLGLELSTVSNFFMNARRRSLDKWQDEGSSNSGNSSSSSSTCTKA

The target of experiment [8] is Heat shock factor protein 1 (Homo sapiens) (UniProt Q00613). The experiment can be described thus: ATG_HSE_CIS: Attagene CIS-FACTORIAL HepG2 Assay for human Heat Shock Transcription Factor 1 (HSE) (AID 2282953). The following applies: HepG2 HSE cis-reporter, Attagene RNA transcription; actives raise or lower the signal. The gist of the method:
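Using HepG2 with transfected cis-driven reporter constructs, compound effects on endogenous factor activity are scored as reporter mRNA change at 24 h. Detection: RT-PCR, HpaI digestion, capillary electrophoresis; bidirectional fitting to DMSO.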

Experiment [9] in a line: ATG_MRE_CIS: Attagene CIS-FACTORIAL HepG2 Assay for human Metal Responsive Element (MRE) (AID 2282954). The conditions noted are these: HepG2 MRE cis-reporter transcription, Attagene multiplex; actives raise or lower the signal. Summed up:
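Readout: capillary electrophoresis of 6-FAM-labelled, HpaI-digested RT-PCR reporter products. System: HepG2 cells carrying transient multiplexed cis reporters, dosed 24 h. Analysis: bidirectional fit, DMSO baseline.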

Experiment [10] can be described thus: ATG_M_06_CIS: Attagene CIS-FACTORIAL HepG2 Assay for M06 Transcription Factor (Internal Marker) (AID 2282950). The following applies: HepG2 Attagene CIS-FACTORIAL M06 internal marker reporter; actives raise or lower the signal. Summed up: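 One of many multiplexed endpoints: HepG2 reporter mRNA after 24 h dosing, detected by RT-PCR and capillary electrophoresis fluorescence; gain or loss of signal analysed against DMSO.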

Molecules are shown by their SMILES. Active and inactive are the calls of the source. How the source made its calls: active means hit-call score of the fitted dose curve at least 0.9, where 1 is the maximum; inactive means score below 0.9.

Heat shock factor protein 1 (Homo sapiens), sequence (Q00613 whole entry, looked up): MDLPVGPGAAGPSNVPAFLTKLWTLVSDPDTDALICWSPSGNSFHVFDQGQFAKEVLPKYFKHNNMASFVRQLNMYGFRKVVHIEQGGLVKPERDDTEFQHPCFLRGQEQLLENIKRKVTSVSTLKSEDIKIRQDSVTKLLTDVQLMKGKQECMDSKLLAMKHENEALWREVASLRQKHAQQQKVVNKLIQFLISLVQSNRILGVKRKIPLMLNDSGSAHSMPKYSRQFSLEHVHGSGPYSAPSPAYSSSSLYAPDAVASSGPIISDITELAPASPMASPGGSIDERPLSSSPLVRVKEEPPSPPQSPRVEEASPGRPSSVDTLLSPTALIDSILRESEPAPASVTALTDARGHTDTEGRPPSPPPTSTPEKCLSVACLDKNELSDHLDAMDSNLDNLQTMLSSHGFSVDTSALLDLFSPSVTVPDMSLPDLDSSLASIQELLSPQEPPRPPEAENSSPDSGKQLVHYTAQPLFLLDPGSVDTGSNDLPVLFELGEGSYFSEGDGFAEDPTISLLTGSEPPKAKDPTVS

For the compound `OC[C@H]1O[C@@H](O[C@H]2[C@H](O)[C@@H](O)[C@H](O)O[C@@H]2CO)[C@H](O)[C@@H](O)[C@H]1O`, the result in experiment [1], in [2], in experiment [3], in [4], in experiment [5] and in experiment [6] was inactive. Also, the call in experiment [7], in experiment [8] and in experiment [9] was inactive.

Take `CC1=CC(C)C(C=O)C(C)C1` (centres undefined) (tested in a mixture with another compound): the call in experiment [1], in experiment [2], in experiment [3], in [4], in experiment [5] and in experiment [10] was inactive. In addition, the compound was classed as inactive in [7] and in [8].

Regarding `CC1COC(=O)O1` (centres undefined), the compound was classed as inactive in experiment [1], in experiment [2], in experiment [3], in [4], in experiment [5] and in experiment [10]. Further, the compound was classed as inactive in [7] and in experiment [8].

Broadly, the AC50 is the concentration giving half of the maximal activity seen. Take `C=CC(O)CCCCC` (centres undefined): the call in experiment [1], in [2], in experiment [4], in experiment [5], in experiment [10] and in experiment [7] was inactive. Also, the compound was called inactive in experiment [8] and in experiment [9]. Moreover, the concentration at half-maximal activity (AC50) in experiment [6] is 26.9 µM (active).

On to `Brc1cc(Br)cc(Br)c1`, for which the compound was classed as inactive in experiment [1], in experiment [2], in experiment [3], in experiment [4], in experiment [5] and in [10]. In addition, the result in [7] and in experiment [8] was inactive.

For the compound `C=C(C)C(=O)OCCOCCOC(=O)C(=C)C`, the call in [1], in [2], in [4], in [5], in [10] and in experiment [6] was inactive. Also, the result in experiment [7], in experiment [8] and in [9] was inactive.

For the compound `CN(C)CCC=C1c2ccccc2CCc2ccccc21`, the result in [1], in [2], in experiment [3], in experiment [5], in [10] and in experiment [7] was inactive. Further, the result in [8] was inactive. Also, the AC50 in [4] was 21.5 µM (active); in [9] it was 43.2 µM (active).

For the compound `CN1CCc2cccc3c2[C@H]1Cc1ccc(O)c(O)c1-3`, the outcome in experiment [1], in [2], in experiment [3], in experiment [5], in [10] and in experiment [7] was inactive. The result in experiment [8] and in experiment [9] was inactive. Moreover, the AC50 in experiment [4] was 13.3 µM (active).

In the case of `COc1ccccc1O`, the call in experiment [1], in experiment [2], in experiment [3], in experiment [4], in [5] and in experiment [6] was inactive. For the same compound, the outcome in experiment [7], in experiment [8] and in [9] was inactive.

Regarding `CC1=CC[C@@H](C(C)(C)O)CC1`, the compound was called inactive in experiment [1], in [2], in [4], in [5], in [10] and in [6]. For the same compound, the compound was classed as inactive in experiment [7], in experiment [8] and in experiment [9].

Regarding `[Cl][Dy]([Cl])[Cl]`, the result in experiment [1], in experiment [2], in [3], in experiment [4], in experiment [5] and in [6] was inactive. For the same compound, the call in [7], in experiment [8] and in experiment [9] was inactive.

For `CC(CO)(CO)[N+](=O)[O-]`, the compound was called inactive in [1], in [2], in experiment [3], in experiment [4], in experiment [5] and in [10]. In addition, the call in experiment [6], in experiment [7] and in experiment [9] was inactive.

With `C[C@H](CCC(=O)O)[C@H]1CC[C@H]2[C@@H]3CC[C@@H]4C[C@H](O)CC[C@]4(C)[C@H]3CC[C@]12C`, the result in experiment [1], in experiment [2], in experiment [3], in experiment [5] and in experiment [10] was inactive. Further, the AC50 in experiment [4] is 27.4 µM (active); in experiment [7], 146 µM (active); in experiment [8], 25.6 µM (active); in experiment [9], 26.4 µM (active).

Take `c1ccc2c(c1)-c1ccc3ccc4cccc5cc-2c1c3c45`: the outcome in experiment [1], in experiment [2], in [3], in experiment [4], in [5] and in [10] was inactive. Also, the outcome in experiment [7], in experiment [8] and in experiment [9] was inactive. Further, the AC50 in experiment [6] is 0.0166 µM (active).
